The values that follow come from PubChem BioAssay AID2314 (National Center for Advancing Translational Sciences (NCATS), 2010).

About 37,000 (12%) of roughly 300,000 compounds were called active. For the sample, actives were picked, then their nearest neighbours and some compounds at random. Values without a mark were called inactive. Rule as the data show it: active = max response mostly above about 13% (no sharp cut-off); inactive = mostly below about 14%.

This assay can be described thus: Cycloheximide Counterscreen for Small Molecule Inhibitors of Shiga Toxin. Also: read at 38.3 µM for the half of the compounds with a filed dose; 0% is about no effect. To be noted: cell reporter, cycloheximide protein synthesis inhibition counterscreen; active compounds read high. On the technique in general: Counterscreens check selectivity or assay interference.
With `C=CCN(c1ccccc1C(=O)NCC(=O)OCC)S(=O)(=O)c1ccc(C)cc1`, the max response was -3.9%.
Under `Cc1nc(-c2ccc(Cl)cc2)sc1C1(C)CC(c2ccccc2F)=NO1` (stereo unspecified) stands 20.7% (active); under `CCN1CCN(C(=O)C2CCN(S(=O)(=O)c3cc(Cl)ccc3Cl)CC2)CC1`, -1.01%.
The result for `Cc1ccc(C(=O)Cn2cccn2)cc1` reads 6.54%; that for `CCn1c(SCc2ccccc2)nc2c(c1=O)SCC2`, -1.78%; that for `O=C(CC1CCCCC1)NCc1ccccc1`, 17.3% (active).
Under `CCS(=O)(=O)N1Cc2ccccc2CC1C(=O)Nc1nc2ccc(F)cc2s1` (stereo unspecified) stands 77.8% (active); under `Cc1ccc2c(c1)C(c1ccccc1)N(C(=O)c1ccc(S(=O)(=O)N3CCOCC3)cc1)CC(=O)N2` (stereo unspecified), -1.59%; under `Cc1ccc(S(=O)(=O)N(CC(O)CN2CCCCC2)c2cccc([N+](=O)[O-])c2)cc1` (stereo unspecified), -3.71%.
For `Cc1ccc(N(CC(=O)NC2CCCCC2)C(=O)CCCC(=O)Nc2ccccn2)c(C)c1`, the max response is -2.99%.
For `Cc1ccccc1OC/C(O)=C(\C#N)c1nc2ccccc2[nH]1`, the max response was 0.892%.
The result for `CCc1ccc(C2N3CC4([N+](=O)[O-])CN2CC([N+](=O)[O-])(C3)C4(C)C)cc1` (stereo unspecified) reads -2.16%; that for `CCOC(=O)Cc1ncccc1C(=O)Nc1ccc(OC)cc1`, -1.69%.
Under `O=C(Oc1ccc(C(=S)N2CCOCC2)cc1)c1ccc(F)cc1` stands -3.82%.
The result for `O=C(CCC1CCN(C(=O)c2cccc(Cl)c2F)CC1)Nc1ccccc1` reads 3.41%.
For the compound `CC(C)C(c1nnnn1C1CCCCC1)N1CCN(C(=O)c2ccco2)CC1` (stereo unspecified), the max response is -3.08%.
Under `O=C(Nc1ccccc1Cl)Nn1cnnc1` stands 6.34%.
For `CCOc1ccccc1NC(=O)C1CCCN(S(=O)(=O)c2ccccc2)C1` (stereo unspecified), the max response is -1.93%.
The result for `CCCNC(=O)c1cnc(-c2ccccc2)nc1-c1ccccc1` reads -6.13%; that for `O=C(NCCc1nnc2ccc(SCC(=O)N3CCOCC3)nn12)c1ccccc1`, -4.07%; that for `COc1ccc(NC(=O)CSc2ncnc3[nH]ncc23)cc1`, 1.38%.
Under `CNc1ccc(NC(C)=O)cc1[N+](=O)[O-]` stands -1.59%.
The result for `COc1cc(NC(=O)C2CCN(c3cnccn3)CC2)cc(OC)c1` reads -1.38%; that for `COc1cc(/C=C2/C(=O)ON=C2C)ccc1OCc1ccccc1F`, 76% (active); that for `COc1ccc(C)cc1S(=O)(=O)N1CCN(S(=O)(=O)c2cc(C(=O)O)ccc2C)CC1`, 1.26%.
Take `CCOC(=O)C1(CCOc2ccccc2)CCN(Cc2ccc(C#CCCO)cc2)CC1`: the max response is -3.24%.
